For twelve molecules, growth reduction results are on record in the supplement of paper PMC12024424.

Where a name gives a salt, the structure may show the parent alone.

The experiment concerns Staphylococcus aureus Sa2 (MRSA, cystic fibrosis isolate). The experiment in a line: growth reduction vs untreated control (OD550); higher = stronger antibacterial activity. The conditions noted are these: 0.1 mM; 24 h. How it is done:
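Single-dose screen of the MedChem Express Drug Repurposing Library (0.1 mM, 1% DMSO) against planktonic MRSA S. aureus Sa2 (CF isolate) in TSB in 96-well plates, 37 °C aerobic, 24 h. Assays were run in triplicate and repeated twice.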
Turning to `COc1ccc(C(=O)NC2(C(=O)O)Cc3ccccc3C2)cc1OCCc1cccc(C)c1`, the growth reduction turned out to be 90.3%.

On to `CN1CCCC(CC2c3ccccc3Sc3ccccc32)C1` (configuration not stated) [Metixene hydrochloride hydrate], for which the growth reduction was determined as 100%.

Consider `OC(c1cc(C(F)(F)F)nc2c(C(F)(F)F)cccc12)C1CCCCN1` (configuration not stated) [Mefloquine (hydrochloride)], for which the growth reduction turned out to be 100%.

`O=C(NC(=Nc1cc(C(F)(F)F)[nH]n1)Nc1cc(F)cc(Cl)c1)c1cccc(Cl)c1` [Parimifasor] registered a growth reduction of 100%.

Molecule `CCCCc1nc(-c2ccc(OCCCN(CC)CC)cc2)cn1-c1ccc(Oc2ccc(Cl)cc2)cc1` [Azeliragon] had a growth reduction of 100%.

Take `Cc1ccc(C(=O)Nc2ccc(CN3CCN(C)CC3)c(C(F)(F)F)c2)cc1C#Cc1cnc2[nH]ncc2c1`: the growth reduction was 100%.

As for `Oc1c(I)cc(Cl)c2cccnc12` [Clioquinol], the growth reduction amounted to 100%.

`Cc1nc2c([nH]1)-c1ccccc1N(C(=O)c1ccc(NC(=O)c3ccccc3-c3ccccc3)cc1)CC2` [Conivaptan (hydrochloride)] returned a growth reduction of 90.4%.

In turn, `C#C[C@]1(O)CC[C@H]2[C@@H]3CCC4=CCCC[C@@H]4[C@H]3C(=C)C[C@@]21CC` [Desogestrel] yielded a growth reduction of 99.4%.

For the molecule `Fc1ccc(C(c2ccc(F)cc2)N2CCN(C/C=C/c3ccccc3)CC2)cc1` [Flunarizine (dihydrochloride)], the growth reduction is 94.4%.

The molecule `CCCCN(CCCC)C(=O)CN1C[C@H](c2ccc3c(c2)OCO3)[C@@H](C(=O)O)[C@@H]1c1ccc(OC)cc1` [Atrasentan (hydrochloride)] came in with a growth reduction of 100%.

`CC1(C)CCC(C)(C)c2cc(Cn3cccn3)c(/C=C/c3ccc(C(=O)O)cc3)cc21` [Palovarotene] displayed a growth reduction of 100%.
